# This is part of a sample that, as a whole, favours compounds with a hit. Of some 79,000 tested, about 15% had one in any assay. A number with no mark means an inactive call. Activity calls are given as the source filed them. Rule as the data show it: active = growth inhibition above about 70%; inactive = the rest.
# Legend:
# [1] = NCI Yeast Anticancer Drug Screen. Data for the rad52 strain (AID 147);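 also: 0% = growth of vehicle-treated control cultures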; details: S. cerevisiae rad52 mutant growth inhibition, stronger effect = higher value
# Procedure, shortened: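 Yeast strain carrying a DNA damage repair alteration was exposed to test compounds. Growth inhibition was measured relative to vehicle-treated controls.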
# [2] = NCI Yeast Anticancer Drug Screen. Data for the wt1 strain (AID 149);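 also: 0% = growth of vehicle-treated wt1 cultures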; details: S. cerevisiae wt1 strain (SPY 50644) growth inhibition, stronger effect = higher value
# Procedure, shortened: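 Measured: growth of wt1 yeast under compound versus vehicle treatment, reported as inhibition.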
# [3] = NCI Yeast Anticancer Drug Screen. Data for the rad50EPP+ strain (AID 151);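 also: 0% = growth of vehicle-treated control cultures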; details: S. cerevisiae rad50 mutant strain, stronger effect = higher value
# Procedure, shortened: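 Yeast strain carrying rad50 alteration (rad50EPP+) exposed to compounds; growth inhibition measured relative to vehicle-treated controls.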
# [4] = NCI Yeast Anticancer Drug Screen. Data for the rad50 strain (AID 155);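 also: 0% = growth of vehicle-only cultures of the same strain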; details: S. cerevisiae rad50 strain growth inhibition, stronger effect = higher value
# Procedure, shortened: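 Growth of the mutant yeast was measured after compound exposure and referenced to vehicle-treated cultures.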
# [5] = NCI Yeast Anticancer Drug Screen. Data for the mec2-1 strain (AID 157); details: S. cerevisiae mec2-1 strain, stronger effect = higher value
# Procedure, shortened: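 mec2-1 yeast strain, carrying an alteration in DNA damage repair or cell cycle control, was exposed to compounds; growth inhibition was measured relative to vehicle-treated controls.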
# [6] = NCI Yeast Anticancer Drug Screen. Data for the rad14 strain (AID 159);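 also: 0% = growth of vehicle-treated control cultures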; details: S. cerevisiae rad14 strain growth inhibition, stronger effect = higher value
# Procedure, shortened: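 Here, inhibition of yeast growth was measured after compound exposure, using a strain with a genetic defect in DNA damage repair and vehicle-treated cultures as the reference.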
# [7] = NCI Yeast Anticancer Drug Screen. Data for the sgs1 mgt1 strain (AID 161);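 also: 0% = growth of cultures given vehicle only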; details: S. cerevisiae sgs1 mgt1 strain, stronger effect = higher value
# Procedure, shortened: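 This yeast growth screen uses a strain with defined DNA-repair lesions; compound-treated growth is compared with vehicle-treated growth.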
# [8] = NCI Yeast Anticancer Drug Screen. Data for the CLN2oe strain (AID 163);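 also: 0% = growth of vehicle-only control cultures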; details: S. cerevisiae CLN2oe strain, stronger effect = higher value
# Procedure, shortened: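 Yeast cells carrying a defined cell-cycle control alteration were exposed to test compounds. Growth inhibition was scored against vehicle-treated control cultures.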
# [9] = NCI Yeast Anticancer Drug Screen. Data for the bub3 strain (AID 167); details: S. cerevisiae bub3 mutant strain, stronger effect = higher value
# Procedure, shortened: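 Whole-cell yeast assay. The mutant strain was incubated with compounds, and growth inhibition was determined by comparison with vehicle-treated cells.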
# [10] = NCI Yeast Anticancer Drug Screen. Data for the wt2 strain (AID 169);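 also: 0% = growth of vehicle-treated yeast cultures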; details: S. cerevisiae wt2 strain growth inhibition, stronger effect = higher value
# Procedure, shortened: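 Yeast cells were exposed to test compounds, and growth inhibition was measured relative to vehicle-treated controls.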
# [11] = NCI Yeast Anticancer Drug Screen. Data for the mlh1 strain (AID 171);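 also: 0% = growth of vehicle-treated control cultures of the same strain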; details: S. cerevisiae mlh1 strain growth inhibition, stronger effect = higher value
# Procedure, shortened: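 Yeast carrying a defined genetic alteration in DNA damage repair or cell cycle control were exposed to test compounds. Growth inhibition was measured relative to vehicle-treated controls.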
# [12] = NCI Yeast Anticancer Drug Screen. Data for the sgs1 strain (AID 173);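 also: 0% = growth of vehicle-only control cultures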; details: S. cerevisiae sgs1 mutant, stronger effect = higher value
# Procedure, shortened: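 Yeast mutant strains carrying defined defects in DNA damage repair or cell cycle control were exposed to test compounds. Growth inhibition was scored against vehicle-treated controls.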
# [13] = NCI Yeast Anticancer Drug Screen. Data for the mlh1 rad18 strain (AID 175); details: S. cerevisiae mlh1 rad18 strain growth inhibition, stronger effect = higher value
# Procedure, shortened: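 Growth inhibition of the yeast strain was measured after compound exposure and expressed relative to vehicle-treated controls. The strain carries defined defects in DNA damage repair.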
# [14] = NCI Yeast Anticancer Drug Screen. Data for the rad18 strain (AID 177); details: S. cerevisiae rad18 mutant growth inhibition, stronger effect = higher value
# Procedure, shortened: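 Yeast carrying a defined DNA damage repair alteration were exposed to compounds. Growth inhibition was expressed relative to vehicle-treated controls.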
# [15] = NCI Yeast Anticancer Drug Screen. Data for the cln2 rad14 strain (AID 165);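 also: 0% = growth equal to vehicle treated cultures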; details: S. cerevisiae cln2 rad14 strain, stronger effect = higher value
# Procedure, shortened: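 Yeast carrying cln2 and rad14 alterations (cell cycle control and DNA damage repair) were exposed to compounds. Growth inhibition was measured against vehicle-treated controls.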
# [16] = at 5.0 µM (retest, dose inferred, filed as 0.5)
# [17] = at 50.0 µM (retest, dose inferred, filed as 5.0)
smiles,measurement,setting,value
O=[N+]([O-])c1cccc2nc3ccccc3c(NCCc3cccc[n+]3[O-])c12,growth inhibition,[1]; at 1.2 µM,15%
same,growth inhibition,[1]; at 3.7 µM,47%
same,growth inhibition,[1]; at 11.0 µM,81% (active)
same,growth inhibition,[1]; at 33.0 µM,92% (active)
same,growth inhibition,[1]; at 100.0 µM,97% (active)
same,growth inhibition,[2]; at 1.2 µM,0%
same,growth inhibition,[2]; at 3.7 µM,1%
same,growth inhibition,[2]; at 11.0 µM,11%
same,growth inhibition,[2]; at 33.0 µM,27%
same,growth inhibition,[2]; at 100.0 µM,70% (active)
same,growth inhibition,[3]; at 1.2 µM,21%
same,growth inhibition,[3]; at 3.7 µM,43%
same,growth inhibition,[3]; at 11.0 µM,72% (active)
same,growth inhibition,[3]; at 33.0 µM,82% (active)
same,growth inhibition,[3]; at 100.0 µM,90% (active)
same,growth inhibition,[4]; at 1.2 µM,10%
same,growth inhibition,[4]; at 3.7 µM,30%
same,growth inhibition,[4]; [16],70% (active)
same,growth inhibition,[4]; at 11.0 µM,68%
same,growth inhibition,[4]; at 33.0 µM,88% (active)
same,growth inhibition,[4]; [17],96% (active)
same,growth inhibition,[4]; at 50.0 µM,87.5% (active)
same,growth inhibition,[4]; at 100.0 µM,94% (active)
same,growth inhibition,[5]; at 1.2 µM,2%
same,growth inhibition,[5]; at 3.7 µM,18%
same,growth inhibition,[5]; [16],25%
same,growth inhibition,[5]; at 11.0 µM,62%
same,growth inhibition,[5]; at 33.0 µM,95% (active)
same,growth inhibition,[5]; [17],98% (active)
same,growth inhibition,[5]; at 50.0 µM,83.2% (active)
same,growth inhibition,[5]; at 100.0 µM,98% (active)
same,growth inhibition,[6]; at 1.2 µM,12%
same,growth inhibition,[6]; at 3.7 µM,37%
same,growth inhibition,[6]; at 11.0 µM,89% (active)
same,growth inhibition,[6]; at 33.0 µM,97% (active)
same,growth inhibition,[6]; at 100.0 µM,99% (active)
same,growth inhibition,[7]; [16],91% (active)
same,growth inhibition,[7]; [17],97% (active)
same,growth inhibition,[7]; at 50.0 µM,91.8% (active)
same,growth inhibition,[8]; at 1.2 µM,-11%
same,growth inhibition,[8]; at 3.7 µM,-12%
same,growth inhibition,[8]; at 11.0 µM,6%
same,growth inhibition,[8]; at 33.0 µM,35%
same,growth inhibition,[8]; at 100.0 µM,86% (active)
same,growth inhibition,[9]; at 1.2 µM,-12%
same,growth inhibition,[9]; at 3.7 µM,-13%
same,growth inhibition,[9]; [16],3%
same,growth inhibition,[9]; at 11.0 µM,-11%
same,growth inhibition,[9]; at 33.0 µM,17%
same,growth inhibition,[9]; [17],83% (active)
same,growth inhibition,[9]; at 50.0 µM,53.2%
same,growth inhibition,[9]; at 100.0 µM,65%
same,growth inhibition,[10]; at 1.2 µM,1%
same,growth inhibition,[10]; at 3.7 µM,3%
same,growth inhibition,[10]; at 11.0 µM,14%
same,growth inhibition,[10]; at 33.0 µM,35%
same,growth inhibition,[10]; at 100.0 µM,79% (active)
same,growth inhibition,[11]; at 1.2 µM,0%
same,growth inhibition,[11]; at 3.7 µM,3%
same,growth inhibition,[11]; at 11.0 µM,20%
same,growth inhibition,[11]; at 33.0 µM,50%
same,growth inhibition,[11]; at 100.0 µM,89% (active)
same,growth inhibition,[12]; at 1.2 µM,43%
same,growth inhibition,[12]; at 3.7 µM,75% (active)
same,growth inhibition,[12]; at 11.0 µM,89% (active)
same,growth inhibition,[12]; at 33.0 µM,93% (active)
same,growth inhibition,[12]; at 100.0 µM,96% (active)
same,growth inhibition,[13]; [16],88% (active)
same,growth inhibition,[13]; [17],98% (active)
same,growth inhibition,[13]; at 50.0 µM,93.8% (active)
same,growth inhibition,[14]; at 1.2 µM,92% (active)
same,growth inhibition,[14]; at 3.7 µM,94% (active)
same,growth inhibition,[14]; at 11.0 µM,94% (active)
same,growth inhibition,[14]; at 33.0 µM,96% (active)
same,growth inhibition,[14]; at 100.0 µM,96% (active)
COc1ccc(/C=C2\SC(=S)N(C=C3C(=O)NC(=S)NC3=O)C2=O)cc1OC,growth inhibition,[1]; at 1.2 µM,12%
same,growth inhibition,[1]; at 3.7 µM,15%
same,growth inhibition,[1]; at 11.0 µM,47%
same,growth inhibition,[1]; at 33.0 µM,83% (active)
same,growth inhibition,[1]; at 100.0 µM,89% (active)
same,growth inhibition,[2]; at 1.2 µM,4%
same,growth inhibition,[2]; at 3.7 µM,6%
same,growth inhibition,[2]; at 11.0 µM,25%
same,growth inhibition,[2]; at 33.0 µM,79% (active)
same,growth inhibition,[2]; at 100.0 µM,94% (active)
same,growth inhibition,[3]; at 1.2 µM,0%
same,growth inhibition,[3]; at 3.7 µM,7%
same,growth inhibition,[3]; at 11.0 µM,37%
same,growth inhibition,[3]; at 33.0 µM,56%
same,growth inhibition,[3]; at 100.0 µM,59%
same,growth inhibition,[4]; at 1.2 µM,3%
same,growth inhibition,[4]; at 3.7 µM,3%
same,growth inhibition,[4]; [16],-2%
same,growth inhibition,[4]; at 11.0 µM,37%
same,growth inhibition,[4]; at 33.0 µM,80% (active)
same,growth inhibition,[4]; [17],65%
same,growth inhibition,[4]; at 50.0 µM,49.8%
same,growth inhibition,[4]; at 100.0 µM,88% (active)
same,growth inhibition,[5]; at 1.2 µM,10%
same,growth inhibition,[5]; at 3.7 µM,14%
same,growth inhibition,[5]; [16],-16%
same,growth inhibition,[5]; at 11.0 µM,58%
same,growth inhibition,[5]; at 33.0 µM,91% (active)
same,growth inhibition,[5]; [17],75% (active)
same,growth inhibition,[5]; at 50.0 µM,77.8% (active)
same,growth inhibition,[5]; at 100.0 µM,93% (active)
same,growth inhibition,[7]; [16],-6%
same,growth inhibition,[7]; [17],76% (active)
same,growth inhibition,[7]; at 50.0 µM,85.8% (active)
same,growth inhibition,[8]; at 1.2 µM,-11%
same,growth inhibition,[8]; at 3.7 µM,-1%
same,growth inhibition,[8]; at 11.0 µM,39%
same,growth inhibition,[8]; at 33.0 µM,85% (active)
same,growth inhibition,[8]; at 100.0 µM,90% (active)
same,growth inhibition,[15]; [16],-25%
same,growth inhibition,[15]; [17],33%
same,growth inhibition,[15]; at 50.0 µM,37.6%
same,growth inhibition,[9]; at 1.2 µM,6%
same,growth inhibition,[9]; at 3.7 µM,8%
same,growth inhibition,[9]; [16],3%
same,growth inhibition,[9]; at 11.0 µM,33%
same,growth inhibition,[9]; at 33.0 µM,60%
same,growth inhibition,[9]; [17],-1%
same,growth inhibition,[9]; at 50.0 µM,44.3%
same,growth inhibition,[9]; at 100.0 µM,59%
same,growth inhibition,[10]; at 1.2 µM,1%
same,growth inhibition,[10]; at 3.7 µM,7%
same,growth inhibition,[10]; at 11.0 µM,52%
same,growth inhibition,[10]; at 33.0 µM,92% (active)
same,growth inhibition,[10]; at 100.0 µM,95% (active)
same,growth inhibition,[11]; at 1.2 µM,0%
same,growth inhibition,[11]; at 3.7 µM,10%
same,growth inhibition,[11]; at 11.0 µM,51%
same,growth inhibition,[11]; at 33.0 µM,89% (active)
same,growth inhibition,[11]; at 100.0 µM,89% (active)
same,growth inhibition,[12]; at 1.2 µM,11%
same,growth inhibition,[12]; at 3.7 µM,29%
same,growth inhibition,[12]; at 11.0 µM,61%
same,growth inhibition,[12]; at 33.0 µM,94% (active)
same,growth inhibition,[12]; at 100.0 µM,93% (active)
same,growth inhibition,[13]; [16],7%
same,growth inhibition,[13]; [17],69%
same,growth inhibition,[13]; at 50.0 µM,68.3%
same,growth inhibition,[14]; at 1.2 µM,16%
same,growth inhibition,[14]; at 3.7 µM,34%
same,growth inhibition,[14]; at 11.0 µM,60%
same,growth inhibition,[14]; at 33.0 µM,82% (active)
same,growth inhibition,[14]; at 100.0 µM,89% (active)
